Data on six compounds can be found in PubChem BioAssay (Tox21).

Values without a mark were called inactive. Inconclusive results are not listed. Active and inactive are the calls of the source. Unless noted, calls follow the shape of the full dose curve.

Assay [1] can be described thus: Nuclear factor erythroid 2-related factor 2/antioxidant responsive element (Nrf2/ARE) small molecule agonists: qHTS cell viability counter screen in human keratinocytes (AID 1919968; active = well fitted curve in the direction sought with a large enough effect in the repeat runs; an effect the other way counts as inactive or inconclusive; also: nearly all actives have a fitted effect of over 55% in size; also: potency is read from the fitted curve at half-maximal effect). The method in brief:
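Stably transfected HaCaT (KeratinoSens), 1,500/well. Test agents in DMSO were applied for 23 h, 37 C/5% CO2. CellTiter-Fluor was incubated 1 h before the fluorescence read.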

Assay [2] addresses Gonadotropin-releasing hormone receptor (Homo sapiens) (UniProt P30968). Kind of assay: Human gonadotropin-releasing hormone receptor (GnRHR) small molecule agonists, calcium flux assay in GnRHR-HEK293 cells (AID 1920063). Also: nearly all actives have a fitted effect of over 35% in size. An outline of the steps: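 Stable human GnRHR HEK293 line. 18 h plating, then calcium dye for 1 h at 37 C. Agonist-mode compound addition from DMSO stocks; fluorescence monitored 3 min.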
Background: A change in cytosolic calcium serves as a functional read-out for many receptors and channels.

The target in assay [3] is KiSS-1 receptor (Homo sapiens) (UniProt Q969F8). Kind of assay: Human kisspeptin (KISS1R) small molecule agonists, calcium flux assay in KISS1R-HEK293 cells (AID 1920064; active = well fitted curve in the direction sought with a large enough effect in the repeat runs; an effect the other way counts as inactive or inconclusive). The method in brief:
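After overnight (18 h) culture at 37 C/5% CO2, human KISS1R-HEK293 cells received calcium dye for 1 h, then test compound; emission at 540 nm (excitation 480 nm) was tracked for 3 min.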

Assay [4] can be described thus: G protein-coupled receptor (GPCR) small molecule agonists, calcium flux assay: HEK293 wild type cell line counter screen (AID 1920065). The method in brief: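 Following 18 h incubation at 37 C/5% CO2, plates got calcium dye for 1 h; compounds, ATP or DMSO were then pinned in and fluorescence followed kinetically (480/540 nm).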
Assay [5] can be described thus: p53 small molecule agonists, cell-based qHTS assay with human liver microsomes (AID 1963577). The method in brief:
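p53RE-bla reporter cells were pre-incubated 5 h at 37 C, then treated with compounds plus human liver microsomes (0.5 mg/mL final) and NADPH (0.5 mg/mL final) for 16 h at 37 C. Beta-lactamase activity was read by LiveBLAzer fluorescence after 2 h at room temperature.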

Assay [6] can be described thus: p53 small molecule agonists, cell-based qHTS assay with rat liver microsomes (AID 1963578). An outline of the steps: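 p53RE-bla cells were exposed to compounds together with rat liver microsomes (0.5 mg/mL final) and NADPH (0.5 mg/mL final) for 16 h at 37 C, then read by LiveBLAzer beta-lactamase fluorescence after 2 h at room temperature.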
On the technique in general: Quantitative high-throughput screening tests each substance at several concentrations.

Assay [7] is described as follows: p53 small molecule agonists, cell-based qHTS assay with human liver microsomes: qHTS cell viability counter screen (AID 1963579). Also: nearly all actives have a fitted effect of over 45% in size. An outline of the steps:
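p53RE-bla cells (4,000/well) were pre-incubated 5 h at 37 C, then given compounds in DMSO plus human liver microsomes (0.5 mg/mL final) and NADPH (0.5 mg/mL final) for 16 h at 37 C. Viability was read by CellTiter-Glo luminescence.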

Assay [8] in a line: p53 small molecule agonists, cell-based qHTS assay with rat liver microsomes: qHTS cell viability counter screen (AID 1963580). Also: nearly all actives have a fitted effect of over 45% in size. The method in brief:
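After the beta-lactamase ratio was read, CellTiter-Glo was added to the same wells and luminescence measured at 30 min; cells had been treated 16 h at 37 C with compounds, rat liver microsomes and NADPH (0.5 mg/mL final each).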

A short description of assay [9]: p53 small molecule agonists, cell-based qHTS assay (AID 1963582; active = well fitted activation curve with a large enough effect in the signal ratio in the repeat runs, not every such curve was filed as active; the % refers to the signal ratio). The method in brief: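 Measured: fluorescence from cleaved LiveBLAzer substrate. System: p53RE-bla cells, 16 h compound treatment at 37 C, 2 h substrate step at room temperature.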
The target of assay [10] is 5-hydroxytryptamine receptor 2A (Homo sapiens) (UniProt P28223). Kind of assay: 5-hydroxytryptamine receptor 2A (HTR2A) small molecule antagonists, cell-based qHTS assay (AID 1963586). Also: nearly all actives have a fitted effect of over 45% in size. An outline of the steps:
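CHO cells stably expressing human HTR2A were plated for 18 h at 37 C, then loaded with calcium dye for 1 h. Compounds were preincubated 5 min at room temperature before DOI (4 nM solution) was added. Kinetic fluorescence was read for 3 min.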

For assay [11] the target is unchanged. Kind of assay: 5-hydroxytryptamine receptor 2A (HTR2A) small molecule agonists, cell-based qHTS assay (AID 1963587). Also: nearly all actives have a fitted effect of over 30% in size. An outline of the steps: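 CHO cells stably expressing human HTR2A, plated 18 h, loaded with calcium dye 1 h at 37 C. Agonist mode: compounds added and intracellular calcium fluorescence recorded kinetically for 2 min at 1 sec intervals.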
In assay [12] the target is Muscarinic acetylcholine receptor M1 (Homo sapiens) (UniProt P11229). Kind of assay: Cholinergic receptor muscarinic 1 (CHRM1) small molecule antagonists, cell-based qHTS assay (AID 1963588). Also: nearly all actives have a fitted effect of over 40% in size. An outline of the steps:
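Compounds were tested at 15 concentrations in three independent runs. Dye-loaded CHRM1-CHO cells were exposed 5 min at room temperature before stimulation by acetylcholine added at 50nM. Intracellular calcium was read kinetically on FDSS for 3 min.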

The target is the same in assay [13]. Kind of assay: Cholinergic receptor muscarinic 1 (CHRM1) small molecule agonists, cell-based qHTS assay (AID 1963589). Also: nearly all actives have a fitted effect of over 35% in size. An outline of the steps: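 Kinetic fluorescence (1 s intervals) of calcium-sensitive dye in human M1 CHO cells after compound addition; cells pre-incubated 18 h at 37 C/5% CO2 and dye-loaded 1 h.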
Assay [14] can be described thus: cAMP Responsive Elements (CRE) small molecule agonists, cell-based qHTS assay (AID 1963590). The method in brief: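 Test agents in DMSO were incubated 3 h at 37 C/5% CO2 with CRE-bla HEK 293T cells seeded 18 h earlier; LiveBLAzer B/G FRET substrate was added and read after 2 h at room temperature.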
Assay [15] in a line: cAMP Responsive Elements (CRE) small molecule antagonists, cell-based qHTS assay (AID 1963591; active = well fitted inhibition curve with a large enough effect in the signal ratio in the repeat runs, not every such curve was filed as active; the % refers to the signal ratio). The method in brief:
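Reporter line CRE-bla HEK 293T in dialyzed-FBS DMEM; cells preincubated 18 h, treated 3 h with compound plus NKH477 (0.25 uM final); LiveBLAzer FRET, 2 h RT.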

Assay [16] addresses Beta-2 adrenergic receptor (Homo sapiens) (UniProt P07550). Kind of assay: Adrenergic beta2 receptor (ADRB2) small molecule antagonists, cell-based qHTS assay (AID 1963592). Also: series mostly up to about 92 µM; nearly all actives have a fitted effect of over 50% in size. The method in brief: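 Assay format: CHO-ADRB2 cells, 18-20hr seeding at 37C/5% CO2, then compound plus 1nM isoproterenol agonist mix for 0.5hr RT. Homogeneous time-resolved fluorescence cAMP detection after 1hr, expressed as 665/615 nm ratio.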

The target of assay [17] is D(2) dopamine receptor (Homo sapiens) (UniProt P14416). Kind of assay: Dopamine D2 receptor (DRD2) small molecule agonists, cell-based qHTS assay (AID 1963594). Also: nearly all actives have a fitted effect of over 35% in size. An outline of the steps: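 HEK293 cells stably expressing human DRD2, pre-treated with PDE inhibitor Ro20-1724 (0.1 mM final) and compound 10 min at room temperature, then stimulated with NKH477 (200nM […]) for 30 min. cAMP read by HTRF (665/620 nm).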
D(2) dopamine receptor (Homo sapiens), sequence (P14416 whole entry, looked up): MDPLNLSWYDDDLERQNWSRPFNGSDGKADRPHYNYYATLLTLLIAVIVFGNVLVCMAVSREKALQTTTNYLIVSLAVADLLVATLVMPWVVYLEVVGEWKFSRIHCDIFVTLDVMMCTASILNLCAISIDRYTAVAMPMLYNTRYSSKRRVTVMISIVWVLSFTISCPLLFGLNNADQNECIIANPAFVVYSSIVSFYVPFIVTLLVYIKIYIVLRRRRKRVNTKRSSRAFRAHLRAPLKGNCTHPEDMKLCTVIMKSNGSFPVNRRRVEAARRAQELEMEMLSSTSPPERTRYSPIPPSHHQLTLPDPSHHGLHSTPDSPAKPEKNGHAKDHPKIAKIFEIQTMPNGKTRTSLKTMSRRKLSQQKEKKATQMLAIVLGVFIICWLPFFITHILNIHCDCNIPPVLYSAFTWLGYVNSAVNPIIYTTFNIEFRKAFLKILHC

For assay [18] the target is unchanged. Kind of assay: Dopamine D2 receptor (DRD2) small molecule antagonists, cell-based qHTS assay (AID 1963595; active = well fitted inhibition curve with a large enough effect in the signal ratio in the repeat runs, with a control signal flat; the % refers to the signal ratio). An outline of the steps:
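Readout: HTRF cAMP, cAMP-d2 competing with cellular cAMP for anti-cAMP cryptate, read after 1 h. Cells: DRD2-HEK293. Conditions: 0.1 mM Ro20-1724, 12 nM quinpirole, 200 nM NKH477, 30 min RT.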

Assay [19] in a line: p53 small molecule agonists, cell-based qHTS assay: qHTS cell viability counter screen (AID 1963581). Also: nearly all actives have a fitted effect of over 45% in size. An outline of the steps:
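qHTS counter screen: 16 h compound exposure at 37 C of p53RE-bla HCT-116 cells (4,000 per well, seeded 5 h prior), cell viability by ATP luminescence.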

The target of assay [20] is Beta-2 adrenergic receptor (Homo sapiens) (UniProt P07550). Kind of assay: Adrenergic beta2 receptor (ADRB2) small molecule agonists, cell-based qHTS assay (AID 1963593).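 Also: CHO cells stably overexpressing human ADRB2.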 The method in brief: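 CHO cells stably over-expressing ADRB2 were plated overnight at 37C, then dosed with compounds plus a stimulation mix containing 100uM IBMX and 25uM Ro-20-1724 for 0.5hr at room temperature. cAMP was measured by HTRF competition, 1hr.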
Beta-2 adrenergic receptor (Homo sapiens), sequence (P07550 whole entry, looked up): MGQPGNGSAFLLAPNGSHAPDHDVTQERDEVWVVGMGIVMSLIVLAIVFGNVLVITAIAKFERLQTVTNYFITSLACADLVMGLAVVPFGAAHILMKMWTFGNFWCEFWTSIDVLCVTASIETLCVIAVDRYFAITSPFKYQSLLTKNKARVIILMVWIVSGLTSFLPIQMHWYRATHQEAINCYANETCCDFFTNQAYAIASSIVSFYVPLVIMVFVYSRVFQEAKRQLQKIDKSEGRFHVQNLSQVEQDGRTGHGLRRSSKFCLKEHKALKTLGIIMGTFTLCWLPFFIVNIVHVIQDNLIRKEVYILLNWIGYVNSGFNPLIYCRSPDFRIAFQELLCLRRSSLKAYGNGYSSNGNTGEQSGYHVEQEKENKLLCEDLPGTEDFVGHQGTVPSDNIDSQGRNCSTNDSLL
% is scaled to controls: 0 for no effect and ±100 for the full control effect.

KiSS-1 receptor (Homo sapiens), sequence (Q969F8 whole entry, looked up): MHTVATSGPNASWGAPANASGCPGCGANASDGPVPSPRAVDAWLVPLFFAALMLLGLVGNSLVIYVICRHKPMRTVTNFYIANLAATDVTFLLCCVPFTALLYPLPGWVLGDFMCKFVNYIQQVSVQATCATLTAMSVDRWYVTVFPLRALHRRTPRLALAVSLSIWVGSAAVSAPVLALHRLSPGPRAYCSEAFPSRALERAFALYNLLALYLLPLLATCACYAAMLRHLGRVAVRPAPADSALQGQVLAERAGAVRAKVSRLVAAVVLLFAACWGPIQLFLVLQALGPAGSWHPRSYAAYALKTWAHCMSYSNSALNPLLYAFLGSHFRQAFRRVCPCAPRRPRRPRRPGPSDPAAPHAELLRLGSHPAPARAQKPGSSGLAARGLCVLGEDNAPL
Gonadotropin-releasing hormone receptor (Homo sapiens), sequence (P30968 whole entry, looked up): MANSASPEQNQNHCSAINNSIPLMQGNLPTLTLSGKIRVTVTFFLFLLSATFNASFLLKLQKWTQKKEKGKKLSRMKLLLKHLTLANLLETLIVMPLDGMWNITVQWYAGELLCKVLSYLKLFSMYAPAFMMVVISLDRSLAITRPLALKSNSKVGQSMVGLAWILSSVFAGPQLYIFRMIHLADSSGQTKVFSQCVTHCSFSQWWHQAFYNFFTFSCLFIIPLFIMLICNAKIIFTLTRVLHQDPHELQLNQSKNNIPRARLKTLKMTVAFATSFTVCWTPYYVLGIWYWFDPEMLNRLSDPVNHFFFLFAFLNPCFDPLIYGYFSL
5-hydroxytryptamine receptor 2A (Homo sapiens), sequence (P28223 whole entry, looked up): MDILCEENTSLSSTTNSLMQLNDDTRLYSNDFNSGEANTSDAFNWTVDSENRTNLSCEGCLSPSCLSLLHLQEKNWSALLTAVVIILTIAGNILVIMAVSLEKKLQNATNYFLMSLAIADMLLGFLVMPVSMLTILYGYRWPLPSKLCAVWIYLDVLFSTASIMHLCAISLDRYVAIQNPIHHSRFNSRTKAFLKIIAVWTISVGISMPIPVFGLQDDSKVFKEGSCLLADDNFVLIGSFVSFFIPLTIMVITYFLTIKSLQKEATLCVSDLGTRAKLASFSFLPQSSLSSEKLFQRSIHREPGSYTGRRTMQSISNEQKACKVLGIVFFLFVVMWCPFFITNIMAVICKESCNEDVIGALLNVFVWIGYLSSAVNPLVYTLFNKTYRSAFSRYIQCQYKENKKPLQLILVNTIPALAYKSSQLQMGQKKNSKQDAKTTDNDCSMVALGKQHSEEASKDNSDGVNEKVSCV
Muscarinic acetylcholine receptor M1 (Homo sapiens), sequence (P11229 whole entry, looked up): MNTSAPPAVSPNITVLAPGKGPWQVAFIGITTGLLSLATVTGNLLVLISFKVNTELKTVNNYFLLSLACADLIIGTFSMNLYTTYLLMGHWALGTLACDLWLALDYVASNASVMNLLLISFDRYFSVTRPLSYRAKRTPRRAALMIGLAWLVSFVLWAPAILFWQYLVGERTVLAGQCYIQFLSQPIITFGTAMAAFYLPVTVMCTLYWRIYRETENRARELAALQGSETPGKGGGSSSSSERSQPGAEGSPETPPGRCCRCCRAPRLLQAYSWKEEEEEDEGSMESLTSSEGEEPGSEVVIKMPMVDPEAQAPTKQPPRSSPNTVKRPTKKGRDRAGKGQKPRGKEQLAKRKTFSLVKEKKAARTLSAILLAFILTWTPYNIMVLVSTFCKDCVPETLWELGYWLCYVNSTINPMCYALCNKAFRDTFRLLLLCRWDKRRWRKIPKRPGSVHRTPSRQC

Turning to `NCCc1cnc[nH]1`, the Potency entry in assay [1], in assay [2], in assay [3], in assay [4], in [5] and in assay [6] was “inactive” each time. Moreover, the Potency result in [7], in assay [8], in [9], in assay [10], in assay [11] and in assay [12] was “inactive” in each case. Further, the Potency result in [13], in assay [14], in assay [15], in assay [16], in [17] and in assay [18] was “inactive” throughout.

`CC(C)C1=CC2=CC[C@@H]3[C@](C)(CCC[C@@]3(C)C(=O)O)[C@H]2CC1`: the Potency result in [1], in assay [2], in [3], in assay [4], in [5] and in assay [6] was “inactive” throughout. Also, the Potency entry in [7], in assay [8], in [19], in assay [10], in [11] and in assay [12] was “inactive” each time. The Potency result in assay [13], in [16], in assay [17] and in assay [18] was “inactive” throughout.

For the compound `C[C@](N)(Cc1ccc(O)cc1)C(=O)O`, the activity change, negative = cytotoxicity in [1] is 5.45% [at 8.39 µM]; in assay [7], 8.09% [at 5.99 µM]; in [8], -5.36% [at 5.99 µM]; in assay [19], -19.4% [at 5.99 µM]. Also, the activity change in assay [2] was -1.06% [at 5.22 µM, active compounds read high]. The activation in assay [3] is -0.73% [at 6.97 µM]; in [4], 0.0455% [at 5.23 µM]; in assay [5], 3.02% [at 5.99 µM]; in assay [6], -3.92% [at 5.99 µM]; in assay [9], -6.7% [at 5.99 µM]; in assay [14], -0.0581% [at 8.39 µM]. Moreover, the results for the activation in assay [20] and in [17] were 23.8% [at 8.39 µM] and -6.61% [at 8.39 µM], respectively. The activity change, negative = inhibition was 2.35% [at 8.39 µM] in [15] and -5.15% [at 8.38 µM] in assay [18].

As to `Cc1cc(Cl)c(C)cc1Cl`, the Potency entry in [1], in assay [2], in assay [3], in assay [4], in [5] and in assay [6] was “inactive” throughout. Besides, the Potency result in assay [7], in [8], in assay [19], in assay [10], in [11] and in assay [13] was “inactive” throughout. For the same compound, the Potency result in assay [14], in assay [15], in assay [16], in assay [20], in assay [17] and in assay [18] was “inactive” throughout.

`Oc1ccc(N=Nc2ccccc2)cc1`: in assay [1], the Potency was 55.2 µM (active). For the same compound, the Potency entry in assay [2], in [3], in assay [4], in [5], in assay [6] and in assay [7] was “inactive” each time. Moreover, the Potency result in assay [8], in assay [9], in [11], in [12], in assay [13] and in assay [14] was “inactive” in each case. The Potency result in [15], in assay [17] and in [18] was “inactive” each time.

Take `O=C1NC(=O)[C@@H]2CC=CC[C@H]12`: the Potency result in [1], in assay [2], in [3], in assay [4], in assay [5] and in assay [6] was “inactive” throughout. Further, the Potency entry in assay [7], in [8], in assay [19], in assay [10], in assay [11] and in [13] was “inactive” throughout. In addition, the Potency entry in [16], in assay [20] and in [17] was “inactive” in each case.
